Experimental data as given in ChEMBL document CHEMBL1857833, “Screening and optimization of specific chemical series against human African Trypanosomiasis (HAT)”.
In all, about 4,400 compounds went through this assay and about 390 (8.9%) showed an effect of 50% or more. The sample holds strong results, similar compounds and a random draw of the others, so the mix is not that of the screen.

test system: Trypanosoma brucei; assay: DNDI: Inhibition of Human African Trypanosomiasis, SBRI 427, in vitro at 2 ug.mL-1; type: functional

Structure (SMILES)	% inhibition [%]
CSCCN/C(=N\O)c1ccnc(Oc2ccc(F)c(Cl)c2)c1	5
C1=CCN(Cc2coc(-c3ccco3)n2)CC1	30
CC(C)(C)CN/C(=N\O)c1ccnc(Oc2ccc(F)c(Cl)c2)c1	96
COc1ccc(-c2nc(CN3CCN(C(=O)C4CCCO4)CC3)co2)cc1 (stereo not drawn)	9
CSc1ccc(Oc2nc(C)ccc2/C(=N/O)NC2CCCC2)cc1C	88
CCC(C)(C)N/C(=N\O)c1cccnc1Oc1ccc2ccccc2c1	99
O/N=C(\NC1CCCC1)c1cccnc1Oc1ccccc1F	96
Cc1cc(N2CCN(Cc3coc(-c4ccccc4Cl)n3)CC2)c2ccccc2n1	7
N#CCCN(Cc1coc(-c2ccc(Cl)cc2Cl)n1)C1CCCCC1	3
COc1ccc(Oc2ncccc2/C(=N/O)N(C)Cc2ccco2)cc1	-11
CC(C)c1ccc(N/C(=N\O)c2ccc(Oc3ccc4oc5ccccc5c4c3)nc2)cc1	25
Cc1ccc(/C(=N/O)N(C)Cc2cccnc2)c(OCc2ccccc2F)n1	0
COc1cccc(-c2nc(Cn3ccnc3C(C)C)co2)c1	5
Cc1ccc(Oc2nc(C)ccc2/C(=N/O)N2CCSC2)c(C)c1	26
CC(C)COc1ncccc1/C(=N/O)N(C)Cc1ccco1	11
CC1CC(N/C(=N\O)c2cccnc2Oc2ccccc2OC(C)C)CC(C)(C)C1 (stereo not drawn)	99
CN(CCCNCc1coc(-c2ccc(C(F)(F)F)cc2)n1)c1ccccc1	-7
CCCN/C(=N\O)c1ccc(C)nc1Oc1ccc(SC)c(C)c1	11
CCCN(CC1CC1)/C(=N\O)c1cccnc1Oc1ccccc1OC	24
CCOc1cccc(-c2nc(Cn3cnc(-c4ccccc4)c3)co2)c1	11
Fc1cccc(-c2nc(CNC3C[C@H]4CC[C@@H]3C4)co2)c1 (stereo partly drawn)	-5
CCN(Cc1ccccc1)Cc1coc(-c2ccccc2)n1	9
c1coc(-c2nc(CN3CCCCCC3)co2)c1	16

Structure (SMILES)	% inhibition [%]
Cc1ccc(/C(=N/O)NCC(C)C)c(Oc2cccc(F)c2)n1	79
CCN(Cc1ccccc1)Cc1coc(-c2cccc(F)c2)n1	14
COCCCNCc1coc(-c2ccccc2)n1	38
Cc1ccc(/C(=N/O)NCc2cccs2)c(Oc2cc(Cl)ccc2Cl)n1	16
O=C(c1ccco1)N1CCN(Cc2coc(-c3ccccc3F)n2)CC1	4
Cc1ccc(/C(=N/O)NC2CCC(C)CC2)c(Oc2c(F)c(F)cc(F)c2F)n1 (stereo not drawn)	22
c1coc(-c2nc(CN3CCN(Cc4ccc5c(c4)OCO5)CC3)co2)c1	-2
Cc1cc(Oc2ccc(/C(=N/O)N3CCN(c4ccc(F)cc4)CC3)cn2)cc(C(C)C)c1	3
COc1ccccc1CCNCc1coc(-c2cccc3ccccc23)n1	43
O/N=C(\NCC1CCCO1)c1ccc(Oc2ccc3oc4ccccc4c3c2)nc1 (stereo not drawn)	-8
Cc1ccc(/C(=N/O)NCC2CC2)c(Oc2cccc3c2CCCC3)n1	-5
COc1cc(C)ccc1Oc1nc(C)ccc1/C(=N/O)NCc1cc(C)cc(C)c1	98
COc1cccc(CNCc2coc(-c3ccccc3C)n2)c1	15
COCCN/C(=N\O)c1cccnc1OCC(C)C	-7
Cc1cc(N2CCN(Cc3coc(-c4cccc5ccccc45)n3)CC2)c2ccccc2n1	52
O/N=C(\NC1CCC1)c1cccnc1Oc1ccccc1OCc1ccccc1	97
O/N=C(/c1cccnc1Oc1ccccc1F)N1CCCCC1	23
CC(C)c1cccc(Oc2cc(/C(=N/O)NCc3ccncc3)ccn2)c1	10
Cc1ccccc1-c1nc(CN(CCC#N)Cc2ccccc2)co1	-5
FC(F)(F)c1ccc(CNCc2coc(-c3cccs3)n2)cc1	-6
COc1ccc(CN/C(=N\O)c2cccnc2Oc2ccccc2OC)cc1	13
COCCN/C(=N\O)c1ccnc(Oc2ccc(OC)cc2)c1	41
CCC(CC)N/C(=N\O)c1ccc(Oc2cccc3c2CCCC3)nc1	76

Structure (SMILES)	% inhibition [%]
COc1ccc(Oc2ncccc2/C(=N/O)NCc2ccccc2F)cc1	70
C=CCc1ccc(Oc2nc(C)ccc2/C(=N/O)N2CCC(C(=O)OC)CC2)c(OC)c1	27
CCOc1ccccc1-c1nc(CNCc2ccc(C(C)(C)C)cc2)co1	6
Cc1ccc(CN/C(=N\O)c2ccnc(Oc3cccc4c3CCCC4)c2)o1	40
CCCCN(CCCC)CCCNCc1coc(-c2ccc(C)cc2)n1	53
Cc1cccc(Oc2ccc(/C(=N/O)N(C)C3CCCCC3)cn2)c1	4
O/N=C(\NCC1CCCO1)c1ccc(Oc2ccc(-n3ccnc3)cc2)nc1 (stereo not drawn)	32
CC(NCc1coc(-c2ccc(OC(F)(F)F)cc2)n1)c1cccc2ccccc12 (stereo not drawn)	-34
C=CCc1ccc(Oc2cc(/C(=N/O)NCc3cccc(OC)c3)ccn2)c(OC)c1	35
Brc1ccc(-c2nc(CNCCCN3CCOCC3)co2)cc1	-12
O/N=C(\NCCN1CCOCC1)c1ccc(Oc2ccc(Cl)cc2)nc1	-2
Cc1cc(C)cc(CN/C(=N\O)c2cccnc2Oc2cccc(C)c2C)c1	-13
CCOc1ccc(Oc2ccc(/C(N)=N/O)cn2)cc1	10
O/N=C(\Nc1ccccc1)c1ccc(Oc2cccc3c2CCCC3)nc1	22
Cc1cc(Oc2ccc(/C(=N/O)NCc3cc(F)ccc3F)cn2)cc(C(C)C)c1	-14
O/N=C(\NC1CCCC1)c1ccc(Oc2ccc(Cl)cc2)nc1	98
Oc1ccc(-c2nc(CNC3CCN(Cc4ccccc4)C3)co2)cc1 (stereo not drawn)	33
CCN(CC)CCN(CC)Cc1coc(-c2ccccc2C)n1	5
COc1ccc(CN/C(=N\O)c2ccnc(Oc3cccc(C(C)C)c3)c2)cc1	-1
COc1ccc(Oc2nc(C)ccc2/C(=N/O)NC2CCc3ccccc32)cc1 (stereo not drawn)	23
O/N=C(/c1cccnc1Oc1ccccc1F)N1CCOCC1	13
Cc1ccc(Oc2cc(/C(=N/O)NCc3cccs3)ccn2)c2c1CCC2	3
